In PubChem BioAssay:
The source made the active and inactive calls. Unless noted, the rule behind the calls is not given here.

How the values were obtained:
[1] = system: Wnt5a (protein binding on small-molecule microarray); assay: small molecules binding Wnt5a protein – biophysical, small-molecule microarray, 635/667 nm fluorescence, primary screen (AID 1142); conditions: 635 nm fluorescence, higher = more signal;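 note: fluorescence read at 667 nm with signal to noise per printed feature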
[2] = ATP-based viability of Huh7 replicon cells – cell-based, CellTiter-Glo luminescence, basal, 48 h, cytotoxicity control for HCV replication inhibitor project, primary screen (AID 1143); conditions: higher = more signal, called active from +8 up or from −8 down;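 note: Huh7 hepatoma cells carrying a hepatitis C replication reporter with no stimulus; test concentration not given here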
[3] = Pseudomonas biofilm growth suppression – PAO1 strain, BacTiter-Glo luminescence, LB-PBS, primary screen (AID 1144); conditions: P. aeruginosa PAO1 biofilm, 12 h, higher = more signal
[4] = basal CRE-LacZ reporter activity in PC12 – cell-based, unstimulated, primary screen (AID 1145); conditions: no forskolin, luminescence, 4.5 h, higher = more signal, called active from +8 up or from −8 down
[5] = forskolin-driven CRE-LacZ activity in PC12 – cell-based, CRE-LacZ reporter, forskolin-stimulated, primary screen (AID 1146); conditions: luminescence, 4.5 h, higher = more signal, called active from +8 up or from −8 down;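 note: PC12 cells with 6xCRE LacZ reporter stimulated by forskolin 10 µM; beta-galactosidase reporter signal reflecting CREB driven transcription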
[6] = target: Streptavidin (Streptomyces avidinii) (UniProt P22629); assay: compounds binding control protein streptavidin – biophysical, small-molecule microarray, 635/667 nm fluorescence, artefact control for SMM compound annotation, primary screen (AID 1147); conditions: higher = more signal;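 note: signal reflects streptavidin binding to arrayed compounds as a control protein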
[7] = probe aInhba binding on compound microarray – biochemical, small-molecule microarray, 635/667 nm fluorescence, primary screen (AID 1148); conditions: higher = more signal;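 note: score merges 667nm spot fluorescence with signal-to-noise for antibody binding to printed compounds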
Torsin-1A (Homo sapiens) [8] = target: Torsin-1A (Homo sapiens) (UniProt O14656); assay: TOR1A wild-type binding on microarray – cell lysate, small-molecule microarray, lysate, 635/667 nm, primary screen (AID 1149); conditions: COS7 hTOR1A-WT lysate, 635 nm fluorescence, higher = more signal
Torsin-1A (Homo sapiens) [9] = target: Torsin-1A (Homo sapiens) (UniProt O14656); assay: torsin A mutant lysate binding on microarrays – cell lysate, small-molecule microarray, COS7 lysate, 635/667 nm fluorescence, primary screen (AID 1150); conditions: COS7 hTOR1A mutant lysate, 635 nm fluorescence, higher = more signal;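 note: score pools 667 nm emission and signal to noise measuring lysate protein binding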
[10] = system: Sonic hedgehog protein (Shh); assay: Sonic hedgehog microarray binding compounds – biochemical, small-molecule microarray, 635/667 nm fluorescence, primary screen (AID 1151); conditions: 635 nm fluorescence, higher = more signal;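 note: Shh protein binding to compounds spotted on small-molecule microarray slides; score combines spot fluorescence intensity with signal-to-noise across triplicate slides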

Torsin-1A (Homo sapiens), sequence (O14656 whole entry, looked up): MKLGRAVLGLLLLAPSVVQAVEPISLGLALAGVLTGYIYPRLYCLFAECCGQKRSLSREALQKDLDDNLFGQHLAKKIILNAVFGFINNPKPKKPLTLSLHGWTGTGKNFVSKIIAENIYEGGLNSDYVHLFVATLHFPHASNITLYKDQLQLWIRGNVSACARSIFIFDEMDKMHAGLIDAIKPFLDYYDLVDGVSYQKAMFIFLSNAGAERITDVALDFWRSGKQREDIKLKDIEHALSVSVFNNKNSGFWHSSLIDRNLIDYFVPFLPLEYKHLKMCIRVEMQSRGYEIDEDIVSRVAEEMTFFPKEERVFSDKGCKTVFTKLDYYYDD
Streptavidin (Streptomyces avidinii), sequence (P22629 whole entry, looked up): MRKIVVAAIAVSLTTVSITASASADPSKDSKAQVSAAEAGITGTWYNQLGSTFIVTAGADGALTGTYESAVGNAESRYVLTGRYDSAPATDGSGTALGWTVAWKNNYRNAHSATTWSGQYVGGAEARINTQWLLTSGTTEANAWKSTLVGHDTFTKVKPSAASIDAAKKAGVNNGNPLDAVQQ

Structure (SMILES) | composite z-score [1] | z-score [2] | z-score [3] | z-score [4] | z-score [5] | composite z-score [6] | composite z-score [7] | composite z-score (Torsin-1A (Homo sapiens) [8]) | composite z-score (Torsin-1A (Homo sapiens) [9]) | composite z-score [10]
O=C(O)C1=CC[C@H]2C(=O)N(c3ccccc3)C(=O)[C@@H]12 | 0.144 | 0.704 (inactive) | 0.317 (inactive) | 0.173 (inactive) | 0.676 (inactive) | 1.22 | 0.0448 | 1 | 0.448 | -0.323
CC(C)N1C(=O)[C@@]2(Cc3ccccc31)c1ccccc1C(=O)N(Cc1ccccc1)[C@H]2c1ccc(CO)cc1 | 0.164 | 0.629 (inactive) | 0.0609 (inactive) | -0.114 (inactive) | 0.467 (inactive) | -0.439 | -0.119 | 0.291 | -0.182 | 0.462
COC(=O)[C@@]1(Cc2ccc(F)cc2)[C@H]2c3cc(C(=O)N4CCCC4)n(Cc4ccc(C(F)(F)F)nc4)c3C[C@H]2CN1C(=O)c1ccccc1 | 0.406 | -2.55 (inactive) | 0.193 (inactive) | 0.197 (inactive) | -0.388 (inactive) | 1.99 | -0.025 | 1.45 | 1.14 | -0.388
CCCCN1CC=CC23O[C@@H]4/C=C\CCC(C)OC(=O)C4[C@H]2C(=O)N(CCO)[C@@H]3C1=O (stereo not given in full) | -0.122 | -1.08 (inactive) | -1.31 (inactive) | -0.627 (inactive) | -0.0432 (inactive) | -1.52 | -0.0494 | 2.84 | 2.94 | -0.0956
COC(=O)[C@@]1(Cc2ccccc2)[C@H]2c3cc(C(=O)N(C)C)n(CCF)c3C[C@H]2CN1C(=O)c1ccccc1 | 0.633 | -0.717 (inactive) | -0.247 (inactive) | 0.387 (inactive) | 0.218 (inactive) | 1.74 | 0.333 | -0.0224 | 1.16 | -0.187
COc1ccc([Si](C)(C)[C@H]2[C@H](CC(=O)N(CCO)Cc3ccccc3)O[C@@]3(C(=O)N(c4ccccc4)c4ccccc43)[C@@H]2C)cc1 | 0.318 | -7.96 (inactive) | -0.164 (inactive) | 16.4 (active) | -3.89 (inactive) | 0.862 | -0.0986 | 0.0895 | -0.364 | 1.2
CCOC(=O)C[C@H]1[C@H](OC(=O)c2ccc(-c3ccccc3)cc2)[C@@H](NC(=O)c2ccc(-c3ccccc3)cc2)c2cc(OCCCO)ccc2N1C(=O)c1ccccc1 | 0.131 | -0.212 (inactive) | -0.00979 (inactive) | -0.724 (inactive) | 0.659 (inactive) | 0.763 | 0.108 | 0.134 | 0.987 | 0.921
O=C1NC(=O)C2C1C=CC(C(O)C(O)CO)N2Nc1ccccn1 (stereo not given) | 0.146 | 0.165 (inactive) | -0.893 (inactive) | 0.0603 (inactive) | 0.0702 (inactive) | 0.0832 | -0.168 | 0.435 | 0.344 | 0.199
Cc1cccc([C@H]2C[C@H]3C(Br)=C[C@@]2(CO)C(=O)[C@]32CO2)c1 | 0.253 | -0.376 (inactive) | -0.53 (inactive) | -0.595 (inactive) | 3.9 (inactive) | -0.376 | -0.128 | -1.59 | -1.08 | 0.462
